HCV inhibitor: blocks hepatitis C virus; 340,000 tested, 3.4% active; Huh7.5.1 HCVcc-Cre infection, luciferase reporter, 44 h; Potency, µM (doses to about 41.8 µM), for inactives: top-dose activity change, negative = inhibition, most hits filed as inhibitors; active = well fitted inhibition curve with a large enough effect; inconclusive = small, poorly fitted or top-dose-only effect, or another doubt; inactive = no such curve, though single readings can be large or run the other way; also: potency is read from the fitted curve at half-maximal effect; % is scaled to controls: 0 for no effect and ±100 for the full control effect
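Antiviral activity was scored by luciferase reporter output from cells infected with HCVcc-Cre (~0.5 moi) in presence of compound, 44 h infection period, cells seeded 1,000/well 4 h prior.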
SARS PLpro yeast: inhibitors of SARS-CoV papain-like protease in yeast. S. cerevisiae expressing SARS-CoV PLpro, growth rescue. 330,000 tested, 0.19% active. Potency, µM (highest dose often 32.9 µM), for inactives: at the highest dose activity, positive = growth rescue, actives largely listed as activators; calls by dose curve; also: potency is read from the fitted curve at half-maximal effect; 0% is about no effect; nearly all actives have a fitted effect of over 55% in size
Marburg entry inh: blocks Marburg virus binding to or entry into cells; Marburg virus pseudotyped entry inhibition, cell reporter; Potency, µM (top dose mostly 37.8 µM), for inactives: at the highest dose activity change, negative = inhibition, hits mostly inhibitors; 300,000 tested, 1.8% active; calls by dose curve; tested in HEK293 cells; also: potency is read from the fitted curve at half-maximal effect; % is scaled to controls: 0 for no effect and ±100 for the full control effect
LASV entry inh: Lassa virus entry inhibition | Lassa virus pseudotype entry inhibition, cell reporter | Potency, µM (titrated, usually from 37.9 µM), for inactives: top-dose activity change, negative = inhibition, most hits filed as inhibitors | 300,000 tested, 1.2% active | AID 540256; calls by dose curve; tested in HEK293 cells; also: potency is read from the fitted curve at half-maximal effect; % is scaled to controls: 0 for no effect and ±100 for the full control effect; nearly all actives have a fitted effect of over 50% in size
FMDV antiviral: foot and mouth disease virus antiviral activity; FMDV antiviral cell-based qHTS; Potency, µM (highest dose often 57.9 µM), for the others: at the highest dose activity change, negative = inhibition, most hits filed as inhibitors; 410,000 tested, 1.2% active; AID 1159524; calls by dose curve; tested in HEK293T cells; also: read-out not given here; potency is read from the fitted curve at half-maximal effect; % is scaled to controls: 0 for no effect and ±100 for the full control effect; nearly all actives have a fitted effect of over 45% in size
HCMV inh: human cytomegalovirus inhibition; activity change, negative = inhibition, % at 57.5 µM; AID 1259415; HFF cells, HCMV-luciferase reporter, 72 h; active compounds read low; 410,000 tested, 4.5% active; in the data active = activity change below about -60%; inconclusive = no clear call, values can overlap the other calls; inactive = above about -39%; also: % is scaled to controls: 0 for no effect and ±100 for the full control effect
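Screen run at 2 compound doses on HFFs infected with reporter HCMV, MOI 1 PFU/cell. Luciferase activity from cell lysates at 72 h post infection gave inhibition relative to buffer-only and Salinomycin wells.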
Numbers without * were called inactive; ? = inconclusive; . = no result shown; + = active, no number; ! = repeats disagree; [ ] = dose if it differs, or a comment. Only some compounds are listed: those with a hit (about 8% of all), similar ones and a draw of the others.

SMILES	HCV inhibitor	SARS PLpro yeast	Marburg entry inh	LASV entry inh	FMDV antiviral	HCMV inh
CCOC(=O)C1=C[C@@H](C(C)(C)C)N(S(=O)(=O)c2ccc(C)cc2)[C@H]1c1ccccc1Cl	.	.	.	.	?	-25.8
COc1ccc(C(=O)/C=C/C(=O)N(CC(=O)NC2CCCCC2)Cc2ccc(F)cc2)c(O)c1	?	1.2%	?	?	7.08µM*	-115.7*
O=C(CN1CCN(CCN2C(=O)c3cccc4cccc(c34)C2=O)CC1)c1ccc(Cl)cc1	?	-17.0%	-19.6%	0.0%	.	.
Fc1ccccc1Cn1cc(C(=S)N2CCOCC2)c2ccccc21	-21.3%	2.0%	.	.	34.1%	-24.2
CCOC(=O)c1ccc(NC(=O)CN2CCc3ccccc3C2)cc1	-8.7%	4.5%	-15.6%	0.0%	17.3%	62.8
Cc1ccc(S(=O)(=O)N(C)CC(=O)N2CCN(Cc3ccc4c(c3)OCO4)CC2)cc1	?	-2.3%	-18.7%	?	-15.1%	-2.6
Cc1ccc(-n2c(C)cc(C(=O)COc3cccnc3[N+](=O)[O-])c2C)cc1	?	17.8%	?	?	?	-98.6*
CCOC(=O)C1(CC2CC2)CCN(Cc2ccc3cccc(F)c3n2)CC1	?	-0.2%	.	.	-16.4%	44.1
O=C(CN1CCN(CCN2C(=O)c3cccc4cccc(c34)C2=O)CC1)c1ccc(F)cc1	14.1µM*	-13.4%	-10.1%	-1.9%	28.4%	-26.4
O=C(NC1CCCC1)C(c1ccccn1)N(C(=O)c1csnn1)c1ccccc1Cl (stereo unspecified)	13.2%	-3.9%	-1.6%[46.1 µM]	1.7%	14.2%	-65.9*
Clc1ccc(Cn2cnc3ccccc32)cc1	?	-10.4%	?	-24.9%[46.1 µM]	?	-70.3*
O=[N+]([O-])c1c(NCCCO)cc(N2CCN(Cc3ccc4c(c3)OCO4)CC2)c2nonc12	?	-4.4%	?	?	17.8µM*	-77.7*
Cn1c2ccccc2c2cc(C(=O)NNC(=O)CCl)sc21	?	7.7%	?	-18.5%	15.8µM*	-20.9
CC1CCc2c(sc3ncnc(NCCN4CCOCC4)c23)C1 (stereo unspecified)	?	-1.1%	-1.1%	.	-14.6%	-15.1
COc1ccc(C(=O)/C=C/C(=O)N(CC(=O)NCCC(C)C)Cc2cccs2)c(O)c1	11.2µM*	-1.1%	20.6µM*	?	3.55µM*	-99.8*
CCn1c(Nc2ccccc2Cl)nc2ccccc21	-23.4%	-1.4%	-13.2%[46.1 µM]	2.2%	-1.7%	-6.0
CSc1ccccc1NC(=O)c1ccc(CN2CCOCC2)cc1	6.1%	-0.4%	?	14.4%[46.1 µM]	11.9%	18.4
CN(C)c1ccc(C=Cc2ccnc3c(O)cccc23)cc1	.	.	.	.	0.0%	-98.6*
CCCCOc1ccc(C(=O)NCC(=O)N2CCN(Cc3ccc4c(c3)OCO4)CC2)cc1	?	2.6%	-20.5%	0.0%	0.0%	-68.4*
O=C(CCn1cccn1)N1CCCC(Nc2ccc(F)c(F)c2)C1 (stereo unspecified)	.	.	.	.	-29.3%	22.2
CC(C)(C)OC(=O)N1CCC[C@H]1c1nnc(SCc2ccc(Cl)cc2Cl)o1	?	.	8.91µM*	?	39.8µM*	9.3
CC(C)c1ccc(Nc2nc(NCc3ccco3)nc(N3CCOCC3)n2)cc1	10µM*	-22.7%	?	?	-12.0%	15.0
Cc1cnc(SCc2ccccn2)nc1C1CCCN(C(=O)c2scc3c2CCCC3)C1 (stereo unspecified)	.	.	.	.	15.8µM*	.
O=C(c1ccccc1Cl)N1CCN(Cc2ccc3c(c2)OCO3)CC1	?	1.4%	.	.	?	-3.3
CSc1ccc(Cn2c(C)c(C(=O)NCCC#N)sc2=O)cc1	.	.	.	.	-7.0%	-9.9
SMILES	HCV inhibitor	SARS PLpro yeast	Marburg entry inh	LASV entry inh	FMDV antiviral	HCMV inh
CCOc1ccccc1NC(=O)CSc1cc(=O)n(CC)c2ccccc12	.	.	?	?	-20.9%	17.0
CC(=O)/C=C/c1ccccc1	10.3%	5.5%	.	.	-3.2%	-27.8
CCC(=O)Nc1nc2ccccc2n1CCN1CCOCC1	2.7%	6.0%	-2.0%	?	-5.4%	-20.9
Cc1ccc(N(C(=O)c2csnn2)C(C(=O)NC2CCCCC2)c2ccncc2)cc1 (stereo unspecified)	-2.6%	-0.9%	?	?	-0.6%	-64.2*
CN(C)c1ccc(/C=C/c2cc[n+](C)c3ccccc23)cc1	11.2µM*	-6.2%	7.94µM*	?	8.91µM*	-98.5*
COc1ccc(-c2nc3ccccc3c(=O)n2-c2cccnc2)cc1	6.6%	-16.0%	20.0%	13.9%	-20.1%	-77.0*
Cc1ccc(-c2nc3ccccc3c(=O)n2-c2ccncc2)cc1	5.1%	-14.1%	7.8%	-13.7%	-23.3%	-8.3
CN1OC(C)(CC(=O)NCc2ccccc2)N=C1c1ccccc1Cl (stereo unspecified)	.	.	.	.	.	-3.8
Cc1ccc(NC(=O)CCSc2nnc(-c3ccco3)o2)cc1	?	-5.8%	-12.9%	5.4%	-11.1%	-12.3
Cc1cc(CSc2ccccc2)ccc1NC(=O)c1ccc(C)c([N+](=O)[O-])c1	-27.7%	7.5%	-14.0%	2.6%	-9.8%	-36.0
COc1ccccc1CC(=O)Nc1ccc(-c2noc(COc3ccc(Cl)c(C)c3)n2)cc1	-13.7%	8.1%	-25.3%	?	-22.9%	-67.0*
C[C@H]1[C@@H](NC(=O)NCc2ccccc2)CC[C@@]23CCCN2C(=O)CCC[C@@H]13	.	.	.	.	.	-37.7
COc1ccc(Cl)cc1NC(=O)CSC1=Nc2ccccc2C2=NC(CC(=O)NC3CCCCC3)C(=O)N12 (stereo unspecified)	.	.	?	?	?	-0.9
CCOC(=O)c1cnc2c3c(noc13)CCC2	.	.	.	.	.	-101.4*
O=C(c1ccc2[nH]ccc2c1)N1CCOc2ccc(CN3CCN(c4ccccn4)CC3)cc2C1	.	.	.	.	25.1µM*	.
Cc1ccc(S(=O)(=O)Cc2ccc(C(=O)N3CCCCCC3)o2)cc1	-13.7%	-2.3%	.	.	-14.0%	-62.9*
CN(c1ccc(C(=O)N2CCN(Cc3ccc4c(c3)OCO4)CC2)cc1)S(=O)(=O)c1ccccc1	6.31µM*	17.3%	?	-27.1%	?	-100.7*
CS(=O)(=O)N(CC(=O)NC1CCCCC1)Cc1ccc(F)cc1	10.4%	0.6%	-3.8%[46.1 µM]	5.7%	-5.4%	-19.4
CN(C)c1ccc(C=Cc2ccnc3ccccc23)cc1N	.	.	.	.	-3.4%	-14.7
COc1cccc(C2(CC(=O)N3CCN(c4ccccn4)CC3)CC(=O)N(C3CCCC3)C2=O)c1 (stereo unspecified)	.	.	.	.	-0.8%	.
Cc1cc(-n2c(C)cc(C(=O)COc3ccccc3[N+](=O)[O-])c2C)no1	-27.0%	-2.3%	-5.8%[46.1 µM]	9.3%	37.6%	12.8
CC(=O)Nc1sc2c(c1C(c1ccc(F)cc1)N1CCOCC1)CCCC2 (stereo unspecified)	7.9%	-11.2%	12.6µM*	-25.2%	?	-86.2*
COCCNC(=S)N/N=C(\C)CCc1ccc2c(c1)OCO2	-20.4%	2.5%	5.5%[46.1 µM]	-1.9%[46.1 µM]	-1.0%	-67.1*
COc1cccc(N2C(=O)CC(N3CCN(S(=O)(=O)c4ccccc4[N+](=O)[O-])CC3)C2=O)c1 (stereo unspecified)	5.2%	.	.	.	-3.9%	-21.9
CCOC(=O)[C@@H](NC(=O)CC[C@H]1O[C@@H](n2cc(C)c(=O)[nH]c2=O)C[C@@H]1O)C(C)C	.	.	.	.	-6.6%	0.3
CC1=C(CO)C(=O)OC([C@@H](C)C2CC[C@H]3C4C[C@H]5O[C@]56[C@@H](O)C=CC(=O)[C@]6(C)C4CC[C@]23C)C1 (stereo partly specified)	?	1.3%	.	.	7.08µM*	-106.5*
COc1ccccc1C(=O)NC(=S)/C=C1/N(C)c2ccccc2C1(C)C	?	-3.6%	14.1µM*	?	?	-91.9*

From PubChem
